SMN2 splice up: qHTS Assay for Enhancers of SMN2 Splice Variant Expression | Potency, µM (highest dose often 46.1 µM), for inactives: top-dose activity change, positive = activation, actives largely listed as activators | 210,000 tested, 2.8% active | HEK293 SMN2-luciferase splicing reporter, luminescence, 30-36 h; also: % of control where 0% means no effect; nearly all actives have a fitted effect of over 55% in size
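HEK293 cells carry an SMN2 minigene-luciferase reporter in which exon 7 inclusion puts luciferase in frame. Cells were seeded at 2000 cells/well, attached for 10-12 hours, then exposed to compounds for 30-36 hours at 37C before ONE-Glo luminescence.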
ELG1 genotoxic: qHTS screen for small molecules that induce genotoxicity in human embryonic kidney (HEK293T) cells expressing luciferase-tagged ELG1 | HEK293T ELG1-luciferase reporter, luminescence, 16 h | Potency, µM (titrated, usually from 46 µM), without a hit: at the highest dose activity change, positive = activation, hits mostly activators | 330,000 tested, 1.3% active | AID 504466, 2011; also: % of control where 0% means no effect; nearly all actives have a fitted effect of over 60% in size
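After overnight (16 hr) compound treatment at 37 °C, ELG1-luciferase HEK293T cells were lysed with ONE-Glo; luminescence quantified 30 min later at room temperature.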
Rab9 promoter act: qHTS Assay for Rab9 Promoter Activators; Huh7 Rab9 promoter-luciferase reporter, luminescence, 24 h; Potency, µM (titrated, usually from 9.22 µM), inactives show top-dose activation, negative = inhibition, actives largely listed as activators; 320,000 tested, 2.8% active; also: % of control where 0% means no effect; nearly all actives have a fitted effect of over 60% in size
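Measured in stably transfected Huh7 cells bearing a Rab9 promoter–luciferase construct: 24 h compound treatment at 37 °C, followed by luminescence detection.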
NPC1 promoter act: qHTS Assay for NPC1 Promoter Activators. Huh7 NPC1 promoter luciferase reporter, 24 h. Potency, µM (top dose mostly 9.22 µM), for inactives: at the highest dose activation, most hits filed as activators. 320,000 tested, 2.4% active; also: % of control where 0% means no effect; nearly all actives have a fitted effect of over 60% in size
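Stably transfected Huh7 (NPC1 promoter→luciferase), 1500 cells/well in Opti-MEM + 10% FBS, 2 h settle, then compound 24 h at 37 °C. Luminescence after 10 min with Amplite reagent.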
FLuc counter: qHTS profiling assay for firefly luciferase inhibitor/activator using purifed enzyme and Km concentrations of substrates (counterscreen for miR-21 project); AID 588342, 2011; Potency, µM (series often up to 57.5 µM), without a hit: at the top dose activity change, negative = inhibition, hits mostly inhibitors; purified FLuc, Km substrates, luminescence inhibition; Luciferin 4-monooxygenase (Photinus pyralis), P08659; 360,000 tested, 6.9% active;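 also: plate controls were vehicle for no effect and reference inhibitor for full effect; nearly all actives have a fitted effect of over 55% in size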
Target sequence (P08659 whole entry, looked up): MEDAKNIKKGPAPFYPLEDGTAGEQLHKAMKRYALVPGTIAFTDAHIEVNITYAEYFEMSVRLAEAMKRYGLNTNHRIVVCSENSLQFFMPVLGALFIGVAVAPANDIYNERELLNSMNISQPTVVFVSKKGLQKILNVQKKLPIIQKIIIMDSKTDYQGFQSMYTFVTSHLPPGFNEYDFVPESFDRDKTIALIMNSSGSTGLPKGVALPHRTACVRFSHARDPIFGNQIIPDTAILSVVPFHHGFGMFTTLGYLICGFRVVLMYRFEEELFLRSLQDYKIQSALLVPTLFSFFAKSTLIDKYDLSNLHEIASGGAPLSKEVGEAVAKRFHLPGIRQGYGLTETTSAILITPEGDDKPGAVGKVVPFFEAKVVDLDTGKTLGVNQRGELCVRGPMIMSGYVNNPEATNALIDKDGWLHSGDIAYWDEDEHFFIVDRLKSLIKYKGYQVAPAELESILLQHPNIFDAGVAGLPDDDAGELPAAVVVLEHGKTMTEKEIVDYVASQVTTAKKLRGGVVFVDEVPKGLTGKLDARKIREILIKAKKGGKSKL
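Purified P. pyralis luciferase, 10 nM final, with Km-level 10 uM D-luciferin and 10 uM ATP in 50 mM Tris acetate pH 7.5, 10 mM Mg acetate, 0.01% Tween-20, 0.05% BSA; 6-point qHTS titration about 60 µM downward; luminescence read.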
ELG1 repair inh: qHTS screen for small molecules that inhibit ELG1-dependent DNA repair in human embryonic kidney (HEK293T) cells expressing luciferase-tagged ELG1; 330,000 tested, 2.3% active; Potency, µM (highest dose often 46.1 µM), inactives show at the highest dose activity change, negative = inhibition, actives largely listed as inhibitors; HEK293T ELG1-luciferase reporter, luminescence, 16 h; DNA damage induced by 5-fluorouridine; also: % is scaled to controls: 0 for no effect and ±100 for the full control effect; nearly all actives have a fitted effect of over 55% in size
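HEK293T cells expressing luciferase-tagged ELG1 (2,000/well) received 5-Fluorouridine plus compound or DMSO for 16 hr at 37 °C. Luciferase was read by ONE-Glo luminescence after 30 min at room temperature.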
Numbers without * were called inactive; u = inconclusive; x = no result given. A selection: hits, their analogues and other compounds. The true share with any hit is near 9.2%. Calls follow the shape of the dose curve; as a rule, active = well fitted curve in the direction sought with a large enough effect; inconclusive = small, poorly fitted or top-dose-only effect, or another doubt; inactive = no such curve, though single readings can be large; an effect the other way counts as inactive or inconclusive. Potency is read from the fitted curve at half-maximal effect.

SMILES	SMN2 splice up	ELG1 genotoxic	Rab9 promoter act	NPC1 promoter act	FLuc counter	ELG1 repair inh
CCn1nc(NS(=O)(=O)c2ccc([N+](=O)[O-])cc2)c2cc3cc(C)ccc3nc21	x	4.8%	11.3%	-2.3%	10.7µM*	16.9%
COCCn1c(-c2ccccc2)nc2ccccc21	-5.4%	3.2%	-2.2%	-1.7%	u	u
O=C1C(Cl)=C(NS(=O)(=O)c2ccc([N+](=O)[O-])cc2)C(=O)c2ccccc21	x	-16.9%	-2.8%	-0.2%	26.9µM*	18.3µM*
CCCCCCCCCCCCCCC[C@@H](O)[C@@H](N)CO	-2.1%	x	x	x	x	x
O=c1c2c3c(sc2nc2n1CCC2)CCCC3	x	-0.2%	1.6%	-5.3%	1.4%	21.4%
Cn1c(SCc2ccccc2)nnc1-c1ccc(O)cc1	x	14.6%	25.5%	u	-16.6%	u
Cc1ccc(S(=O)(=O)N(CC(O)Cn2c3ccccc3c3ccccc32)c2cccc(C(=O)NCCO)c2)cc1 (stereo not given)	-4.1%	x	x	x	-16.0%	x
Cc1ccc(-c2nn(-c3ccccc3)cc2/C=C/C(=O)O)o1	1.5%	2.3%	-0.6%	-1.6%	23.9µM*	u
Cc1cccc(-n2cc(CN3CCCN(C=O)CC3)c(-c3cccc(F)c3)n2)c1	x	0.7%	-0.4%	-5.4%	13.5µM*	-14.3%
COC(=O)c1ccc(NC(=O)c2ccc3nccnc3c2)cc1	x	-7.2%	1.5%	1.9%	u	-7.4%
Cc1ccc(Nc2nc3c(c(=O)[nH]2)CCCC3)cc1	u	12.5%	u	u	u	u
COc1ccc(/C=C2\NC(=S)N(CC3CCCO3)C2=O)c(OC)c1 (stereo not given)	-18.2%	-1.2%	u	2.9%	15.1µM*	17.2%
Cc1ccc(Cl)cc1N1CCN(C(=O)c2ccc3c(c2)N(Cc2ccc(F)cc2)CCS3)CC1	-0.6%	x	x	x	2.7%	x
COc1ccc(C(=O)O/N=C(\N)c2ccccc2)cc1OC	x	20.6µM*	3.55µM*	2.82µM*	10.7µM*	u
O=C(c1cc(COc2ccc(F)cc2F)on1)N1CCSCC1	x	20.6µM*	2.51µM*	u	15.1µM*	u
CCN1CCN(c2c(S(=O)(=O)c3ccc(C)c(C)c3)cnc3cc(OC)c(OC)cc23)CC1	-9.5%	x	x	x	-6.0%	x
Cc1cc(C(=O)CSc2ccc3c(c2)OCCO3)c(C)n1C1CC1	u	u	2.82µM*	u	10.7µM*	u
CC(=O)Nc1ccc(NC2=CC(=O)c3ccccc3C2=O)cc1	x	u	2µM*	u	u	u
CCOC(=O)c1c(C)oc(NC(=O)COc2ccc(Cl)cc2C)c1C#N	11.5%	3.4%	0.3%	-0.2%	u	20.6µM*
Cc1c(CC(=O)N[C@@H](CCCNC(N)=O)C(=O)O)c(=O)oc2cc3oc4c(c3cc12)CCCC4	x	-0.2%	-6.6%	-0.9%	16.9µM*	18.0%
CCOC(=O)N1CCC(NC(=O)CSCc2nc(-c3ccc(OCC)cc3)oc2C)CC1	x	-9.2%	-0.7%	-1.5%	-17.9%	13µM*
O=C(NC1CCCC1)c1ccc(CS(=O)(=O)Cc2ccccc2F)o1	x	-0.6%	0.3%	-0.3%	0.9%	u
CCOC(=O)N1CCN(c2ccc(C(=O)c3ccccc3)cc2F)CC1	-24.8%	7.2%	27.1%	u	21.3µM*	-11.6%
COCC(C)Nc1ncnc2c1cnn2-c1ccc(Cl)cc1 (stereo not given)	x	x	0.501µM*	0.708µM*	2.39µM*	x
CC1(C)Cc2c(sc3c2c(=N)n(Cc2ccco2)c(=O)n3CC(=O)Nc2ccc(Cl)cc2)CO1	25.0%	-3.5%	-3.1%	-1.2%	3.2%	20.6µM*
SMILES	SMN2 splice up	ELG1 genotoxic	Rab9 promoter act	NPC1 promoter act	FLuc counter	ELG1 repair inh
CCn1ccc(C(=O)Nc2ccccc2Cl)n1	x	8.2µM*	1.58µM*	2µM*	10.7µM*	u
CCCCN(C)C(=O)C(Cc1ccccc1)NS(=O)(=O)c1ccc2c(c1)c(=O)n(C)c(=O)n2C (stereo not given)	13.0%	-15.2%	-8.2%	-2.8%	-5.5%	14.6µM*
N#CCCCS(=O)(=O)c1nnnn1-c1ccc(F)cc1Br	1.1%	x	x	x	x	x
CCC(NC(=O)CCc1c(C)c2cc3c4c(oc3cc2oc1=O)CCCC4)C(=O)O (stereo not given)	x	6.3%	6.0%	-2.2%	15.1µM*	u
CC1(C)OC(=O)C=C[C@@]2(C)C1C[C@@H](O)[C@]1(C)C2CC[C@@]2(C)C(c3ccoc3)OC(=O)[C@H]3O[C@]321 (stereo not given in full)	5.2%	x	x	x	x	x
COc1ccc(CCN(C)C(=O)c2c(C)noc2C)cc1OC	x	1.5%	0.9%	-6.1%	-2.0%	30.1%
CCOC(=O)C(=CNc1ccccc1Cl)C(=O)OCC	x	-1.9%	-1.8%	0.2%	-6.8%	-8.9%
Cn1cnc2cc(OC(=O)c3ccccc3)ccc21	19.6%	3.6%	-6.7%	-1.9%	19µM*	11.3%
CCOc1ccc2noc3c2c1C(=O)c1ccccc1-3	15.0%	-0.4%	-1.7%	7.7%	-9.0%	u
Cc1ccc(OCCn2nnc3sc4c(c3c2=O)CCC(C)C4)cc1 (stereo not given)	7.2%	x	x	x	-13.5%	x
Cc1ccc(/C=C/C(=O)NCc2cccs2)cc1	11.2µM*	u	6.2%	25.4%	10.7µM*	u
COc1cc(NC(=O)c2ccccn2)cc(OC)c1OC	-13.5%	4.1%	-3.9%	0.9%	4.3%	u
Cc1cc(C)c(S(=O)(=O)NCC(c2ccco2)N2CCN(c3ccccc3)CC2)c(C)c1 (stereo not given)	x	x	x	x	-2.0%	x
C=CCn1c(O)c(N=NC(=S)Nc2cccc(C)c2)c2ccccc21	-68.5%	1.0%	-15.1%	-8.0%	2.8%	14.6%
Cc1ccc2nc(-c3ccc(-c4ccccn4)s3)cn2c1	x	1.64µM*	0.398µM*	0.447µM*	0.19µM*	u
CC(=O)c1ccc(OCc2cc(C(=O)N(C)Cc3ccccn3)no2)cc1	x	u	u	u	15.1µM*	u
CC(=O)N/C(N)=N/c1nc(=O)c2ccccc2s1	x	18.3µM*	2.51µM*	u	13.5µM*	u

From PubChem
